# Results: PubChem BioAssay (Tox21)
# Inconclusive results are not listed. A call without a number means that no potency is given here. Values without a mark were called inactive. Activity calls are given as the source filed them. Unless noted, the call rests on the fitted dose curve; in most records, active means well fitted curve in the direction sought with a large enough effect in the repeat runs; inconclusive means weak or mixed curves; inactive means no such curve, though single readings can be large; an effect the other way counts as inactive or inconclusive.
# Tests used:
# [1] = biological target: Retinoic acid receptor RXR-alpha (Homo sapiens) (UniProt P19793); assay: qHTS assay to identify small molecule agonists of the RXR signaling pathway (AID 1159527; calls by dose curve; further: nearly all actives have a fitted effect of over 35% in size)
# How it was run: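 Reporter activation is measured as beta-lactamase activity via FRET substrate cleavage (emission 460/530 nm) in HEK 293T cells expressing an RXR-alpha-driven bla construct, following 16 hr compound exposure at 37 C.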
# [2] = qHTS assay to identify small molecule agonists of the RXR signaling pathway - cell viability counter screen (AID 1159529); further: series mostly up to about 77 µM; nearly all actives have a fitted effect of over 50% in size
# How it was run: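 Tox21 10K compounds were tested for cytotoxicity against GeneBLAzer RXR-alpha HEK 293T cells grown in 2% charcoal-stripped FBS. Exposure lasted 16 hr at 37 C, 5% CO2; viability read by CellTiter-Glo luminescence.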
# [3] = qHTS assay to identify small molecule antagonists of the retinoid acid receptor (RAR) signaling pathway - cell viability counter screen (AID 1159551); further: nearly all actives have a fitted effect of over 35% in size
# How it was run: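 Cytotoxicity counter screen: ATP content quantified by CellTiter-Glo luminescence in C3RL4 cells treated 6 hr at 37 C with compound and retinol (1 uM final). Cells plated at 1,000/well and cultured overnight before dosing.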
# [4] = qHTS assay to identify small molecule agonists of the retinoic acid receptor (RAR) signaling pathway (AID 1159553)
# How it was run: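 Luminescence was measured 30 min after luciferase reagent addition at room temperature. Before that, C3RL4 reporter cells (1,000 per well, plated overnight) were treated with compound for 6 hr at 37 C and 5% CO2.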
# [5] = qHTS assay to identify small molecule antagonists of the estrogen related receptor (ERR) signaling pathway from Tox21 library - cell viability counter screen (AID 1224834); further: nearly all actives have a fitted effect of over 30% in size
# How it was run: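 CellTiter-Fluor fluorescence, read after 30 min at 37 C, measures viability of ERR cells. Cells plated at 2,000/well and incubated 6 h before pin-tool compound addition, then exposed 17.5 hours at 37 C.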
# [6] = biological target: Luciferin 4-monooxygenase (Photinus pyralis) (UniProt P08659); assay: qHTS assay to identify small molecule inhibitors of firefly luciferase (AID 1224835); further: nearly all actives have a fitted effect of over 25% in size; further: potency means the concentration at half of the fitted maximal effect; on activity change, negative = inhibition: series mostly up to about 120 µM
# How it was run: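 Quantitative HTS format; KM concentrations of both substrates. Purified P. pyralis FLuc activity quantified from luminescence images.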
# [7] = qHTS assay to identify small molecule agonists of the constitutive androstane receptor (CAR) signaling pathway - cell viability counter screen (AID 1224836); further: series mostly up to about 92 µM; nearly all actives have a fitted effect of over 45% in size
# How it was run: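 Fluorescence from CellTiter-Fluor indicates live cells after 23 h exposure. The human hepatoma line expresses hCAR and a CYP2B6-2.2kb reporter. Incubation medium contains 0.75 uM PK11195 (final).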
# [8] = qHTS assay to identify small molecule antagonists of the constitutive androstane receptor (CAR) signaling pathway - cell viability counter screen (AID 1224837); further: series mostly up to about 92 µM; nearly all actives have a fitted effect of over 45% in size
# How it was run: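 Cytotoxicity counter-screen: CellTiter-Fluor fluorescence after 23 h compound exposure (15-point qHTS) in double-stable HepG2-CYP2B6-hCAR cells, with 50 nM CITCO added.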
# [9] = biological target: Nuclear receptor subfamily 1 group I member 3 (Homo sapiens) (UniProt Q14994); assay: qHTS assay to identify small molecule antagonists of the constitutive androstane receptor (CAR) signaling pathway (AID 1224838);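 further: HepG2 cells stably expressing hCAR with CYP2B6 luciferase reporter stimulated by CITCO; nearly all actives have a fitted effect of over 40% in size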
# How it was run: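 Antagonism measured as luciferase signal (ONE-Glo, 30 min, room temperature) in CAR-stimulated cells: HepG2-CYP2B6-hCAR double-stable line exposed 24 hr at 37 C to compound in a 15-point series plus 50 nM CITCO.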
# [10] = biological target: Nuclear receptor subfamily 1 group I member 3 (Homo sapiens) (UniProt Q14994); assay: qHTS assay to identify small molecule agonists of the constitutive androstane receptor (CAR) signaling pathway (AID 1224839);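 further: HepG2 cells stably carrying human CAR and a CYP2B6 luciferase reporter; series mostly up to about 92 µM; nearly all actives have a fitted effect of over 15% in size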
# How it was run: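 Stable hCAR/CYP2B6-2.2kb HepG2 line in DMEM with 10% FBS; compounds (15 concentrations) and 0.75 uM PK11195 final, 24 h at 37 C/5% CO2, then ONE-Glo luminescence after 30 min.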
# [11] = qHTS assay to identify small molecule antagonists of the estrogen related receptor signaling pathway with the pleiotropic PPARgamma coactivator (PGC) from Tox21 10K library - cell viability counter screen (AID 1224840; active means well fitted cell-killing curve with a large enough effect in the repeat runs, not every such curve was filed as active; further: nearly all actives have a fitted effect of over 40% in size)
# How it was run: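 Counter-screen for cytotoxicity: after 17.5 h compound exposure at 37 C, CellTiter-Fluor reagent added to PGC/ERR cells for 30 min and fluorescence read. Cells were seeded at 2,000 per well 6 h before dosing.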
# [12] = biological target: Thyrotropin receptor (Homo sapiens) (UniProt P16473); assay: qHTS assay to identify small molecule agonists of the thyroid stimulating hormone receptor (TSHR) signaling pathway (AID 1224843; calls by dose curve; further: nearly all actives have a fitted effect of over 45% in size)
# How it was run: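 Compounds are titrated over 15 concentrations, in triplicate, onto TSHR-HEK293 cells seeded at 800/well. Plates sit 30 min at room temperature before cAMP-d2 and anti-cAMP cryptate are added; signal is read after a further hour.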
# [13] = qHTS assay to identify small molecule antagonists of the estrogen related receptor (ERR) signaling pathway - cell viability counter screen (AID 1224818);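 further: series mostly up to about 46 µM; viability measured after 17.5 h of compound exposure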
# How it was run: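 Cytotoxicity counter screen: fluorescence from CellTiter-Fluor, added after 17.5 h compound exposure at 37 C and read 30 min later. ERR cell line seeded at 2,000 cells/well, preincubated 6 h before dosing.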
# [14] = qHTS assay to identify small molecule antagonists of the estrogen related receptor (ERR) signaling pathway (AID 1224819;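 further: luminescence from an ERR-driven luciferase reporter measured with One-Glo reagent; series mostly up to about 46 µM; nearly all actives have a fitted effect of over 50% in size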)
# How it was run: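 LOPAC library screened for antagonism as reduced One-Glo luminescence in ERR reporter cells (2,000/well). Compounds were added after 6 h pre-incubation and left 18 h at 37C; reading followed a 30 min room-temperature reagent step.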
# [15] = qHTS assay to identify small molecule agonists of the estrogen related receptor (ERR) signaling pathway (AID 1224820)
# How it was run: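 An ERR cell line provided by NTP was seeded at 2,000 cells per well and allowed to settle for 6 h before compounds in DMSO were added. After 18 h at 37 C, luciferase activity was measured by One-Glo luminescence.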
# [16] = tested on: estrogen-related receptor alpha (ERRalpha) with PGC-1alpha coactivator, human; assay: qHTS assay to identify small molecule antagonists of the estrogen related receptor signaling pathway with the pleiotropic PPARgamma coactivator (PGC) (AID 1224821; calls by dose curve;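 further: series mostly up to about 46 µM; lower luminescence signal means antagonism of PGC/ERR signalling; nearly all actives have a fitted effect of over 50% in size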)
# How it was run: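 A PGC/ERR cell line supplied by NTP is seeded, allowed 6 h at 37 C, and treated with test compounds in DMSO for 18 h. Signal is then measured as luciferase luminescence using One-Glo.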
# [17] = qHTS assay to identify small molecule antagonists of the estrogen related receptor signaling pathway with the pleiotropic PPARgamma coactivator (PGC) cell viability counter screen (AID 1224822; further: series mostly up to about 46 µM)
# How it was run: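 Viability counter-screen read by fluorescence intensity after 30 min with CellTiter-Fluor at 37 C; PGC/ERR reporter cells were exposed to compounds for 17.5 h at 37 C following a 6 h preincubation.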
# [18] = qHTS assay to identify small molecule antagonists of the estrogen related receptor signaling pathway with the pleiotropic PPARgamma coactivator (PGC) from Tox21 10K library (AID 1224841; call rule not given here; further: series mostly up to about 92 µM; actives are mostly falling curves and most rising ones were filed inactive; nearly all actives have a fitted effect of over 50% in size)
# How it was run: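 Luminescence (One-Glo, 30 min at room temperature) after 18 h compound treatment at 37 C of PGC/ERR reporter cells plated at 2,000 cells/well and settled 6 h beforehand.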
# [19] = qHTS assay to identify small molecule agonists of the estrogen related receptor signaling pathway with the pleiotropic PPARgamma coactivator (PGC) from Tox21 10K library (AID 1224842); further: nearly all actives have a fitted effect of over 15% in size
# How it was run: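 PGC/ERR reporter cells (NTP line) were seeded 2,000 per well, rested 6 h at 37 C/5% CO2, then pin-dosed with compounds in DMSO for 18 h at 37 C; luciferase read by One-Glo luminescence after 30 min at room temperature.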
# [20] = qHTS assay to identify small molecule antagonists of the retinoic acid receptor (RAR) signaling pathway (AID 1159552; further: nearly all actives have a fitted effect of over 50% in size)
# How it was run: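 Overnight-plated C3RL4 reporter cells get compound, then retinol to 1 uM final; plates sit 6 hr at 37 C, 5% CO2. A luciferase reagent is added and light output recorded after 30 min at room temperature.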
# Sequence of Nuclear receptor subfamily 1 group I member 3 (Homo sapiens) (Q14994 whole entry, looked up): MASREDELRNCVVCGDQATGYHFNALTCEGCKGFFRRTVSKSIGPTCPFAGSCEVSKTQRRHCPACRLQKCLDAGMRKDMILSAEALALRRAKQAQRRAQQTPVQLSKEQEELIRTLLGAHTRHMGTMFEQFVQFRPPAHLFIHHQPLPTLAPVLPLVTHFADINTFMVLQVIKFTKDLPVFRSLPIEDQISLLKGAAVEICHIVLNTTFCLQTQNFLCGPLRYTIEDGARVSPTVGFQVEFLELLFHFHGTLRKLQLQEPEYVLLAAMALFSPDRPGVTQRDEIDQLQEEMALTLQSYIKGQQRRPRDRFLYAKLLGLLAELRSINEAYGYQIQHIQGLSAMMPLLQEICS
# Sequence of Retinoic acid receptor RXR-alpha (Homo sapiens) (P19793 whole entry, looked up): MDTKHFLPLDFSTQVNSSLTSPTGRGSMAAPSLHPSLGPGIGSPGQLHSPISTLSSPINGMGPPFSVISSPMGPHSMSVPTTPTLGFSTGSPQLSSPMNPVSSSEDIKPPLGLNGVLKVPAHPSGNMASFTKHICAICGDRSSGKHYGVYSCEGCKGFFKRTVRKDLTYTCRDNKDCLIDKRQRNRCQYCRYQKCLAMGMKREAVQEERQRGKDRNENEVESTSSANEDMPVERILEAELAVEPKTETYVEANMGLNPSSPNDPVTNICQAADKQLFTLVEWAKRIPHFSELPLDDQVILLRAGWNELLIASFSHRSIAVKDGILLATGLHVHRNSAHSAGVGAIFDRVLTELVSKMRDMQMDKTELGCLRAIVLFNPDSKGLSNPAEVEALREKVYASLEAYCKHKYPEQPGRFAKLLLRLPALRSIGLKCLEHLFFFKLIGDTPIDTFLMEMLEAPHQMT
# Sequence of Luciferin 4-monooxygenase (Photinus pyralis) (P08659 whole entry, looked up): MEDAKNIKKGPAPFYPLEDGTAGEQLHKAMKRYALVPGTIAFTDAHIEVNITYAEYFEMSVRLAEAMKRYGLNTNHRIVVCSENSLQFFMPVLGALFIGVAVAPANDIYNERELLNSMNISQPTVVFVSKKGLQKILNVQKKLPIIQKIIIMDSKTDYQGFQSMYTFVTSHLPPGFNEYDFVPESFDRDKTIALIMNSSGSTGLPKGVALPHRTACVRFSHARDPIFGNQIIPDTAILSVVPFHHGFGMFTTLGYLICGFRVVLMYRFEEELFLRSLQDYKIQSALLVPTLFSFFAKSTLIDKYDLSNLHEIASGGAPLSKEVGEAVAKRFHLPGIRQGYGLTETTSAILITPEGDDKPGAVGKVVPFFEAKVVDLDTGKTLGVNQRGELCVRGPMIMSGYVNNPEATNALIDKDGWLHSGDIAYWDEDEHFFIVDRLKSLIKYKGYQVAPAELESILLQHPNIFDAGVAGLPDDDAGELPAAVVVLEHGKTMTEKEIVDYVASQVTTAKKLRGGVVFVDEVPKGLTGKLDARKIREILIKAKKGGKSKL
# Sequence of Thyrotropin receptor (Homo sapiens) (P16473 whole entry, looked up): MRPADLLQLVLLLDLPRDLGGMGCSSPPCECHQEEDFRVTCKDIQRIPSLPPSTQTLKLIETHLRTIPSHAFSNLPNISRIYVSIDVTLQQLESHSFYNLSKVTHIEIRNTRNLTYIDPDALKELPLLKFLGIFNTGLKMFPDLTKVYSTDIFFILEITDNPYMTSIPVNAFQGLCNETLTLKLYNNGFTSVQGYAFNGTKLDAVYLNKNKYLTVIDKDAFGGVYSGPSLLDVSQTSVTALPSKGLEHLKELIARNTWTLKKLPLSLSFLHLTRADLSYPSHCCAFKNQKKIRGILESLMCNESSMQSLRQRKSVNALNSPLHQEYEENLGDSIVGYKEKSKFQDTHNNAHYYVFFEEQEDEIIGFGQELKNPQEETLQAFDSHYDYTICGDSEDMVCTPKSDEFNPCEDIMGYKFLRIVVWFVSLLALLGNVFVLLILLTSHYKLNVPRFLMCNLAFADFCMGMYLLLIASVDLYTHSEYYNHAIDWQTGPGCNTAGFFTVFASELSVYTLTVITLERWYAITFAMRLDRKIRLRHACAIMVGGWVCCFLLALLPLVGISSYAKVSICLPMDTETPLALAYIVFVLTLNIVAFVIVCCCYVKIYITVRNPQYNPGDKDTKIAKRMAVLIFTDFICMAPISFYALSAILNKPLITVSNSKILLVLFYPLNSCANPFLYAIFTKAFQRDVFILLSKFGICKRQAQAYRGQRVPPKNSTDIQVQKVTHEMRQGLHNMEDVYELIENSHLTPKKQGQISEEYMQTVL
smiles,measurement,setting,value
CCN(C)C(=O)Oc1cccc([C@H](C)N(C)C)c1,Potency,[1],inactive
same,outcome,[2],inactive
same,outcome,[3],inactive
same,Potency,[4],inactive
same,Potency,[5],inactive
same,Potency,[6],inactive
same,Potency,[7],inactive
same,Potency,[8],inactive
same,outcome,[9],inactive
same,Potency,[10],inactive
same,outcome,[11],inactive
same,Potency,[12],inactive
CCN(CC)CC(=O)Nc1c(C)cccc1C,Potency,[1],inactive
same,outcome,[2],inactive
same,outcome,[3],inactive
same,Potency,[4],inactive
same,outcome,[13],inactive
same,outcome,[14],inactive
same,outcome,[15],inactive
same,outcome,[16],inactive
same,outcome,[17],inactive
same,Potency,[5],inactive
same,Potency,[7],inactive
same,Potency,[8],inactive
same,outcome,[11],inactive
same,Potency,[18],inactive
same,outcome,[19],inactive
same,Potency,[12],inactive
O=Cc1ccc(Cl)c(Cl)c1,Potency,[1],inactive
same,outcome,[2],inactive
same,outcome,[3],inactive
same,Potency,[4],inactive
same,Potency,[6],inactive
same,Potency,[7],inactive
same,Potency,[8],inactive
same,outcome,[11],inactive
same,Potency,[12],inactive
O=C(O)CCSSCCC(=O)O,Potency,[1],inactive
same,outcome,[2],inactive
same,outcome,[3],inactive
same,outcome,[20],inactive
same,Potency,[6],inactive
same,Potency,[7],inactive
same,Potency,[8],inactive
same,outcome,[9],inactive
same,Potency,[10],inactive
same,outcome,[11],inactive
same,Potency,[12],inactive
CCOC(=O)c1ccc(OC(=O)CCCCCN=C(N)N)cc1,Potency,[1],inactive
same,outcome,[2],inactive
same,outcome,[3],inactive
same,outcome,[20],inactive
same,Potency,[7],inactive
same,Potency,[8],inactive
same,outcome,[9],inactive
same,outcome,[11],inactive
same,Potency,[12],inactive
Brc1ccc(-c2ccccc2)cc1,Potency,[1],inactive
same,outcome,[2],inactive
same,outcome,[3],inactive
same,Potency,[4],inactive
same,Potency,[5],inactive
same,Potency,[6],35.5 µM (active)
same,Potency,[7],inactive
same,Potency,[8],inactive
same,outcome,[9],inactive
same,outcome,[11],inactive
same,Potency,[12],inactive
O=S(O)(O)=S,activation,[1],4.57% [at 6.98 µM]
same,"activity change, negative = cytotoxicity",[2],0.418% [at 6.97 µM]
same,"activity change, negative = cytotoxicity",[3],0.445% [at 8.39 µM]
same,activation,[4],-0.738% [at 8.36 µM]
same,"viability change, negative = cytotoxic",[5],0.32% [at 8.39 µM]
same,"activity change, negative = inhibition",[6],1.12% [at 10.5 µM]
same,"viability change, negative = cytotoxic",[7],1.44% [at 8.39 µM]
same,"activity change, negative = cytotoxicity",[8],0.559% [at 8.39 µM]
same,"activity, negative = inhibition",[9],-2.22% [at 8.39 µM]
same,"viability change, negative = cytotoxic",[11],0.0211% [at 8.39 µM]
same,activation,[19],-0.09% [at 8.39 µM]
same,activation,[12],8.08% [at 8.39 µM]
NS(=O)(=O)c1cc2c(cc1Cl)CN(C1CCCCC1)C2=O,Potency,[1],inactive
same,outcome,[2],inactive
same,outcome,[3],inactive
same,outcome,[20],inactive
same,Potency,[6],inactive
same,Potency,[8],inactive
same,outcome,[9],inactive
same,Potency,[10],inactive
same,outcome,[11],inactive
same,Potency,[12],inactive
O=S(=O)(O)c1cc(O)c2ccc(Nc3ccccc3)cc2c1,Potency,[1],inactive
same,outcome,[2],inactive
same,outcome,[3],inactive
same,outcome,[20],inactive
same,Potency,[6],17.8 µM (active)
same,Potency,[7],inactive
same,Potency,[8],inactive
same,outcome,[9],inactive
same,outcome,[11],inactive
CC(C)C(=O)OCc1cccc(OC(=O)[C@@H]2N3C(=O)[C@@H](NC(=O)Cc4ccccc4)[C@H]3SC2(C)C)c1,Potency,[1],inactive
same,outcome,[2],inactive
same,outcome,[3],inactive
same,outcome,[20],inactive
same,Potency,[7],inactive
same,Potency,[8],inactive
same,outcome,[11],inactive
same,Potency,[12],inactive
CC(C)=O,Potency,[1],inactive
same,outcome,[2],inactive
same,outcome,[3],inactive
same,Potency,[4],inactive
same,Potency,[5],inactive
same,Potency,[6],inactive
same,Potency,[7],inactive
same,Potency,[8],inactive
same,outcome,[9],inactive
same,outcome,[11],inactive
same,Potency,[12],inactive
